Out of some 30,000 compounds screened, about 580 (1.9%) were called active. For the sample, actives were picked, then their nearest neighbours and some compounds at random. Unmarked numbers belong to inactive results. Cut-off read from the data, not from the text of the source: active = inhibition above about 43%; inactive = the rest.
What follows are compounds tested against Serine/threonine-protein kinase ULK1 (Homo sapiens) (UniProt O75385) (assay: inhibition of human autophagy kinase ULK1 – biochemical, AlphaScreen, primary screen (AID 1259251;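 note: 0% = median of compound wells and 100% = no enzyme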)). Settings: AlphaScreen Atg13 phosphorylation by ULK1, luminescence; at 5.96 µM; stronger effect = higher value.
Serine/threonine-protein kinase ULK1 (Homo sapiens), sequence (O75385 whole entry, looked up): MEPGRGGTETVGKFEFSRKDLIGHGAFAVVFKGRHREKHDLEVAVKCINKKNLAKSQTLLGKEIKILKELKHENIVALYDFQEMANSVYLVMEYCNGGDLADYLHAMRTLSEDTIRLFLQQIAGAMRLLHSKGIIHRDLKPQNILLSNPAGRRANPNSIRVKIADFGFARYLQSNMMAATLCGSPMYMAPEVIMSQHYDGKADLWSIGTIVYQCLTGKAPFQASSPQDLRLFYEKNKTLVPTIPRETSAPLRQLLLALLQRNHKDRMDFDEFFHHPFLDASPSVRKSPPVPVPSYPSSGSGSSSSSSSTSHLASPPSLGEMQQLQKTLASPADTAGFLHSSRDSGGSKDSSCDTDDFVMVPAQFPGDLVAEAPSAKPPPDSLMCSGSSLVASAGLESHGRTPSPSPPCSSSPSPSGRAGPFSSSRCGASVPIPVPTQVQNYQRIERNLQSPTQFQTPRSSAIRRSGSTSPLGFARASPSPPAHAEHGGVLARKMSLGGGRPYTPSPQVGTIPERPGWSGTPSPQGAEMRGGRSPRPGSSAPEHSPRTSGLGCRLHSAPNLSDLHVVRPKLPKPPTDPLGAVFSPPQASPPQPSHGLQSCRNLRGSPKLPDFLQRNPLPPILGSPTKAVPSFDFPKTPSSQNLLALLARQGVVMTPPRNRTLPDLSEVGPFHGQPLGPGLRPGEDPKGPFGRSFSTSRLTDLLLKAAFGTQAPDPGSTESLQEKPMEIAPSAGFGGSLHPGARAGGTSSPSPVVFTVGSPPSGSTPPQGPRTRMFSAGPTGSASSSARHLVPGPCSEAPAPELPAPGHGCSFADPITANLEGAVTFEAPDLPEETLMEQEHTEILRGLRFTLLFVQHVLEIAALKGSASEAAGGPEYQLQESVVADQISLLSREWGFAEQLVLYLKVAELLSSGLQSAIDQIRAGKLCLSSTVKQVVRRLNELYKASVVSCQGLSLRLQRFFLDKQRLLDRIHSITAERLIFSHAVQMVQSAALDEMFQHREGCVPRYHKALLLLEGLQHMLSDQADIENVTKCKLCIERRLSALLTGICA

Compound | inhibition
c1ccc(CN2CCC(Nc3nc(Nc4ccc(N5CCOCC5)cc4)c4ncn(C5CCCCC5)c4n3)CC2)cc1 | 50.8% (active)
Cc1cnc(-c2ccc(N3CCOCC3)nc2)nc1NCCN1CCOCC1 | 2.67%
O=C(Nc1ccc(-c2cn[nH]c2)cc1)C1CCc2ccccc2O1 (stereo unspecified) | 12.4%
COCCn1nnnc1C(c1cc2ccc(C)cc2[nH]c1=O)N1CCc2ccccc21 (stereo unspecified) | -5.34%
O=C(NCCc1ccc(O)cc1)c1csc(Nc2ccc(N3CCOCC3)cc2)n1 | 13.3%
Cc1cccc(C(=O)NCc2ccccc2)c1N1CCC2(CC1)OCCO2 | 4.05%
O=C(Nc1ccc2[nH]ncc2c1)C1CCN(C(=O)[C@@H](O)c2ccccc2Cl)CC1 | 2.37%
COc1ccc(C2=NC(C)(C)NC(c3ccccc3O)C2)cc1 (stereo unspecified) | 22.6%
c1cc(Nc2nc(Nc3ccc(N4CCOCC4)cc3)c3ncn(-c4ccsc4)c3n2)ccn1 | 19.3%
c1coc(-c2ccc3cnc(Nc4ccc(-n5cnc(N6CCOCC6)n5)cc4)nc3c2)n1 | 3.23%
c1ccc(N2CCN(c3nc(NCCN4CCOCC4)c4ncn(C5CCCCC5)c4n3)CC2)nc1 | -0.56%
CC(=O)Nc1ccc(Nc2nc(Nc3ccccn3)ncc2C)cc1 | 8.71%
O=C(Oc1ccc([N+](=O)[O-])cc1)c1ccc2c(c1)C(=O)N(c1ccc([N+](=O)[O-])cc1)C2=O | 8.64%
CC(C)N(CCNC(=O)C1CCN(c2ccc(Nc3ccccc3)nn2)CC1)C(C)C | 0.63%
COc1cc(Nc2nc(NCc3cccc(C(F)(F)F)c3)c3ncn(C4CCCCC4)c3n2)cc(OC)c1OC | -5.25%
CC(C)n1c(N2CCOCC2)nc2c(NCc3ccccc3)ncnc21 | -2.96%
CC(=O)c1cccc(-c2nc3c(Nc4ccc(N5CCOCC5)cc4)ncnc3n2C(C)C)c1 | 67.5% (active)
COc1ccc(CCNc2cc(NC3CCN(Cc4ccccc4)CC3)ncn2)cc1 | -6.44%
O=C(Nc1ccc2[nH]ncc2c1)[C@@H]1C[C@H](O)CN1C(=O)Cc1ccc(Br)cc1 | 5.62%
O=C1CCCN1CCn1cnc2c(Nc3ccc(N4CCOCC4)cc3)nc(NCc3ccc4c(c3)OCO4)nc21 | 11.6%
Cn1c(Nc2nc(NC3CC3)c3ncn(C4CCCCC4)c3n2)nc2ccccc21 | 36.9%

Compound | inhibition
Cc1ncc2c(NCCCN3CCOCC3)nc3ccccc3n12 | 12.3%
Cc1cnnn1-c1ccc(Nc2nccc(-c3cc(C#N)cc(N4CCOCC4)c3)n2)cc1 | 14.1%
N#Cc1cccc(-c2ccnc(Nc3ccc(N4CCOCC4)cc3)n2)c1 | 7.92%
CNC(=O)c1ccccc1Nc1cc(NC(=O)C(F)(F)c2ccccc2)ncc1C(F)(F)F | 61.2% (active)
Cc1cnc(-c2c(C)noc2C)nc1Nc1ccc(N2CCOCC2)cc1 | -1.73%
C1=C2[C@@H](c3ccccc3)N3CCC[C@@H]3[C@H]3CCC[C@@]23OCC1 | -9.95%
COc1nc(Nc2ccccc2)nc(-c2ccc(C(=O)NC3CC3)cc2)n1 | 22.8%
Cc1ccc(CNC(=O)c2cn(C)c3c(=O)n(-c4ccccc4)c(=O)[nH]c23)cc1 | 1.67%
FC(F)(F)c1ccc(Cn2cnc3c(Nc4ccc5c(c4)OCO5)nc(N4CCC(N5CCOCC5)CC4)nc32)cc1 | 10%
CC(=O)c1cccc(-c2nc3ncnc(NCc4nc5ccccc5[nH]4)c3[nH]2)c1 | -5.39%
COc1ccc(CCNC(=O)c2cnc(-c3cccs3)s2)cc1 | -2.76%
O=C(NC1CCN(Cc2ccccc2)CC1)c1cccc(-c2cccs2)n1 | -5.23%
Fc1cnc(Nc2ccc(N3CCNCC3)cc2)cc1-n1cnc(Nc2ccccc2)n1 | 90.4% (active)
COc1ccc(-n2cc(-c3ccccc3[N+](=O)[O-])cn2)cc1 | -17.3%
CNC(=O)c1ccccc1Nc1cc(Nc2ccc(N3CCOCC3)cc2OC)ncc1F | 16.4%
CNC(=O)c1cc(F)ccc1Nc1cc(Nc2ccc3[nH]ncc3c2)ncc1C(F)(F)F | 78.3% (active)
Cn1nnnc1-c1ccc(Nc2nccc(-c3ccc(N4CCC(O)CC4)c(C#N)c3)n2)cc1 | 64.2% (active)
Fc1cc(-c2nc(Nc3ccc(CN4CCOCC4)cc3)ncc2F)cc(N2CCOCC2)c1 | 13.5%
O=C(NCc1cccc(C(F)(F)F)c1)c1cnc(NCCCN2CCCC2=O)s1 | -7.22%
CC(C)n1cnc2c(NCc3cccnc3)nc(Nc3ccc(N4CCOCC4)cc3)nc21 | 1.97%
